Sfp inh: qHTS Assay for Inhibitors of Bacillus subtilis Sfp phosphopantetheinyl transferase (PPTase). Potency, µM, for inactives: largest response in the series, negative = inhibition, hits mostly inhibitors. hit rate 3.5% among 310,000. 4'-phosphopantetheinyl transferase ffp (Bacillus subtilis), Q9F4F7. AID 1490, 2009. Biochemical Sfp PPTase activity, qHTS;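 further: the enzyme is Sfp with the accession as filed and its product quenches rhodamine fluorescence; 0% = enzyme reaction without inhibitor and -100% = no enzyme wells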
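Reaction rates are the 30-min fluorescence difference (ex 525, em 598 nm) in wells containing 15 nM Sfp, 5 uM rhodamine-CoA and 12.5 uM BHQ-2-YbbR at pH 7.6 with 10 mM MgCl2.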
TDP1 block: qHTS Assay for Inhibitors of Tyrosyl-DNA Phosphodiesterase (TDP1) | Tyrosyl-DNA phosphodiesterase 1 (Homo sapiens), Q9NUW8 | hit rate 0.28% among 350,000 | recombinant TDP1, AlphaScreen DNA substrate cleavage | Potency, µM (highest dose often 130 µM), for the others: top-dose activity change, negative = inhibition, hits mostly inhibitors; further: on the % scale 0 is the no-effect control and ±100 the full control effect; nearly all actives have a fitted effect of over 40% in size
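Here, a 5' biotin and 3' phosphotyrosine-FITC DNA oligonucleotide reports Tdp1 activity: intact substrate bridges AlphaScreen beads, while cleavage leaves a 3' phosphate and drops signal. All incubations at room temperature.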
G9a block: qHTS Assay for Inhibitors of Histone Lysine Methyltransferase G9a; Histone-lysine N-methyltransferase EHMT2 (Homo sapiens), Q96KQ7; G9a H3K9 monomethylation, AlphaScreen, 2 h; Potency, µM (series often up to 102 µM), for inactives: at the highest dose activity, negative = inhibition, hits mostly inhibitors; hit rate 8.8% among 350,000; AID 504332, 2011; further: on the % scale 0 is the no-effect control and ±100 the full control effect; nearly all actives have a fitted effect of over 75% in size
Target sequence (Q96KQ7 913-1193 limits assumed): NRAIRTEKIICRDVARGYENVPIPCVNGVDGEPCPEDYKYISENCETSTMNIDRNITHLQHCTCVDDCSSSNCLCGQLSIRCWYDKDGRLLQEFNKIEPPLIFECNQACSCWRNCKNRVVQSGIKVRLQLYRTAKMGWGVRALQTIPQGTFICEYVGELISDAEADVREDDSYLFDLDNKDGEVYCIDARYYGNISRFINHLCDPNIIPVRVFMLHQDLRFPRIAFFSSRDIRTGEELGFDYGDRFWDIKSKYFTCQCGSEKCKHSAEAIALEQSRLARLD
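Methyltransferase reactions run at room temperature for 2 h (20 nM enzyme, 500 nM biotin-H3K9 peptide, 20 uM SAM) after a 15 min compound preincubation; product detected by AlphaScreen beads and anti-H3K9me1 antibody.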
JMJD2A Tudor: qHTS Assay for Inhibitors of JMJD2A-Tudor Domain. Lysine-specific demethylase 4A (Homo sapiens), O75164. AlphaScreen JMJD2A-Tudor / H3K4me3 peptide binding. Potency, µM (series often up to 114 µM), for inactives: top-dose activity change, negative = inhibition, usual class: inhibitors. hit rate 4.4% among 390,000; further: on the % scale 0 is the no-effect control and ±100 the full control effect; nearly all actives have a fitted effect of over 50% in size
BAZ2B inh: qHTS Assay for Inhibitors of BAZ2B; Bromodomain adjacent to zinc finger domain protein 2B (Homo sapiens), Q9UIF8; AlphaScreen BAZ2B-H3K14Ac peptide displacement; Potency, µM (top dose mostly 114 µM), for inactives: at the top dose activity change, negative = inhibition, actives largely listed as inhibitors; hit rate 4.4% among 360,000; AID 504333, 2011; further: on the % scale 0 is the no-effect control and ±100 the full control effect; nearly all actives have a fitted effect of over 60% in size
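Protein-peptide AlphaScreen: BAZ2B 50 nM, b-H3K14Ac 50 nM, 1x PBS pH 7.4 + 0.01% Tween-20. Preincubation 30 min RT; cpd 30 min RT (top 110 uM); beads 20 min RT, light-protected.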
HP1b chromo inh: HTS for Inhibitors of HP1-beta Chromodomain Interactions with Methylated Histone Tails; Chromobox protein homolog 1 (Homo sapiens), P83916; AlphaScreen HP1-beta / biotin-H3K9me3 peptide binding; Potency, µM (top dose mostly 114 µM), for the others: at the top dose activity change, negative = inhibition, actives largely listed as inhibitors; hit rate 0.56% among 390,000; AID 540317, 2011; further: nearly all actives have a fitted effect of over 70% in size
Target sequence (P83916 whole entry, looked up): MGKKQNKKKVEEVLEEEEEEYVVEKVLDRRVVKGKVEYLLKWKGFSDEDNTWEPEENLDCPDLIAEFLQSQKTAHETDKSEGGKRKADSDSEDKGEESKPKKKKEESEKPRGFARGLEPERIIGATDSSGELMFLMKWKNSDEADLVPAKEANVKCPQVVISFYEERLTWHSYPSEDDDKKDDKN
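Compound inhibition of the preformed complex between 50 nM HP1-beta and 50 nM biotinylated H3K9me3 peptide was read by AlphaScreen. Buffer was PBS pH 7.4 with 0.01% Tween-20. Incubations ran 30 min at room temperature, with 10 ug/mL donor/acceptor beads.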
* hit, by the source's call; ? = inconclusive; · = no result given; [ ] = remark or other dose. This is a sample that favours compounds with a hit; in the whole collection about 12% have one here. The call rests on the fitted dose curve; in most records, active means well fitted curve in the direction sought with a large enough effect; inconclusive means small, poorly fitted or top-dose-only effect, or another doubt; inactive means no such curve, though single readings can be large; an effect the other way counts as inactive or inconclusive. Potency means the concentration at half of the fitted maximal effect.

SMILES	Sfp inh	TDP1 block	G9a block	JMJD2A Tudor	BAZ2B inh	HP1b chromo inh
COc1cccc(/C=C2\SC(N3CCC(C)CC3)=NC2=O)c1OC	50µM*	·	28µM*	-6%	-2%	-10%
Cc1ccc(NC(=O)CSCC(=O)N(CCC(C)C)c2c(N)n(Cc3ccccc3)c(=O)[nH]c2=O)cc1	·	0%	56µM*	-22%	-9%	16%
COc1ccc(C2C3=C(CCCC3=O)Nc3ccc4ncccc4c32)cc1OC (centres undefined)	-18%	4%	50µM*	-11%	-22%	11%
COCCn1c(=O)c(-c2cccs2)nc2cnc(OCc3ccccc3)nc21	11%	·	6%[12.7 µM]	·	·	·
Cc1c(C)n(C)c2ccc(C(=O)N3CCN(c4ccccc4)CC3)cc12	-9%	11%	45µM*	35µM*	40µM*	?
COC(=O)c1ccc(N2CCN(CC(=O)c3ccc(C)cc3)CC2)c([N+](=O)[O-])c1	·	·	·	-32%	·	30%
O=C(N/N=C\c1cccc([N+](=O)[O-])c1O)C1COc2ccccc2O1 (centres undefined)	15%	13%	-3%[59 µM]	?	35µM*	11%
Cc1c2cnn(-c3ccccc3)c(=O)c2c(C)n1CCCC(=O)N1CCN(C2CCCCC2)CC1	-3%	·	17%[59 µM]	-14%	-18%	6%
Cc1ccc(C(=O)NCC(c2ccco2)N2CCc3ccccc32)cc1C (centres undefined)	·	·	5%[0.501 µM]	?	?	-7%
COc1cccc(/C=C/C(=O)Nc2ccc3nc4n(c(=O)c3c2)CCCC4)c1OC	38%	3%	-3%	-22%	-7%	14%
CC(C)NCCOCCOc1ccccc1F	-24%	-4%	4.5µM*	1.8µM*	50µM*	?
CC(O)(c1ccc(Cl)cc1)c1ccc(Cl)cc1	3%	11%	·	·	·	·
CCOc1cc(-c2sc(Nc3cc(C)ccc3OC)n[n+]2-c2ccccc2)ccc1OC	·	·	-42%[12.7 µM]	56µM*	56µM*	-11%
CCOc1ccc(NC(=O)Cn2c(=O)n(CC3CCC(C(=O)NCCc4ccccc4)CC3)c(=O)c3ccccc32)cc1 (centres undefined)	·	5%	5%[59 µM]	-21%	1%	4%
O=C1c2ccccc2C(=O)N1CCN1CCc2ccccc21	9%	6%	?	?	50µM*	7%
